Only some compounds are listed: those with a hit (about 8% of all), similar ones and a draw of the others.
KB-V1 MDR tox: KB-V1 MDR subline cytotoxicity; KB-V1 MDR cells viability, CellTiter-Glo, 72 h; Potency, µM (titrated, usually from 46.1 µM), most hits filed as cytotoxic; 400,000 tested, 3.4% active; AID 1347076; note: % is set by controls: 0 for no effect and ±100 for the full control effect; nearly all actives have a fitted effect of over 60% in size
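KB-V1 cells (P-gp-expressing MDR subline of KB-3-1) in phenol-red-free DMEM with 10% FBS were exposed to library compounds over a concentration series for 72 h at 37 degrees C. Viability read by CellTiter-Glo luminescence; concentration-effect curves fitted after normalization.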
MCF10A rerep: DNA re-replication induction in MCF 10a cells; MCF 10A DNA re-replication, Hoechst nuclear intensity, 48 h; Potency, µM (titrated, usually from 46.1 µM), for the others: top-dose activity, positive = re-replication, actives largely listed as activators; 350,000 tested, 2.9% active; AID 624296; note: % of control where 0% means no effect; nearly all actives have a fitted effect of over 50% in size
KB-3-1 cytotox: KB-3-1 parental cell cytotoxicity; Potency, µM (top dose mostly 46.1 µM), actives largely listed as cytotoxic; KB-3-1 viability, CellTiter-Glo ATP luminescence, 72 h; 400,000 tested, 1.4% active; note: % is set by controls: 0 for no effect and ±100 for the full control effect; nearly all actives have a fitted effect of over 60% in size
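Using CellTiter-Glo luminescence, growth of non-resistant KB-3-1 adenocarcinoma cells is assessed 72 h after pin-tool compound addition at 37 °C. Normalized responses across the concentration series yield fitted curves.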
SW480 rereplic: induces DNA re-replication in SW480 colon adenocarcinoma cells. SW480 DNA re-replication, Hoechst DNA content imaging, 48 h. Potency, µM (doses to about 46.1 µM), without a hit: at the top dose re-replication activation, usual class: activators. AID 624297. 340,000 tested, 1.8% active; note: % of control where 0% means no effect; nearly all actives have a fitted effect of over 55% in size
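Cells (250 per well) received 23 nL compound or DMSO by pin tool and were kept 48 hr at 37 C, 5% CO2. Nuclei were then stained with Hoechst for 40 min and scanned for DNA content.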
HT1080-NT tox: kills 2HG-producing HT-1080-NT fibrosarcoma cells; HT-1080-NT fibrosarcoma viability, CellTiter-Glo ATP luminescence, 48 h; Potency, µM (series often up to 46.1 µM), for inactives: at the highest dose activity, negative = less viability, hits mostly cytotoxic; 360,000 tested, 1.6% active;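 note: NT is the 2HG producing partner of a matched IDH1 knockdown line; 0% = DMSO-treated cells and -100% = media-only wells without cells; nearly all actives have a fitted effect of over 55% in size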
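Luminescent CellTiter-Glo readout after 48 hours of compound exposure at 37 degrees C defined viability of HT-1080-NT cells. Activity was normalized to DMSO wells and cell-free media wells; concentration-response curves were fitted and assigned curve classes.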
HT1080 IDH1KD tx: HT-1080 IDH1 knockdown cell toxicity (counter line); HT-1080 IDH1 knockdown viability, ATP luminescence, 48 h; Potency, µM (highest dose often 46.1 µM), inactives show at the top dose activity, negative = toxicity, most hits filed as cytotoxic; 360,000 tested, 2% active; AID 686971;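 note: 0% = DMSO wells and -100% = cell-free medium wells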
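% activity derives from luminescence (CellTiter-Glo), normalised to DMSO and no-cell wells. HT-1080-IDH1KD cells, 750/well, had 48 h compound exposure at 37 °C.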
Starred values were filed as active, the others as inactive; i = inactive; ? = inconclusive; . = not tested or not shown; [ ] = dose if it differs, or a comment. Calls come from the whole dose curve; as a rule, active = well fitted curve in the direction sought with a large enough effect; inconclusive = small, poorly fitted or top-dose-only effect, or another doubt; inactive = no such curve, though single readings can be large; an effect the other way counts as inactive or inconclusive. Potency is the fitted concentration of half-maximal effect.

SMILES | KB-V1 MDR tox | MCF10A rerep | KB-3-1 cytotox | SW480 rereplic | HT1080-NT tox | HT1080 IDH1KD tx
O=C(NC1CCCC(C(F)(F)F)C1)c1ccc([N+](=O)[O-])o1 (stereo unspecified) | ? | 6.51µM* | ? | 31.8% | ? | ?
Cc1ccc(CCN2C(=O)CCC2(C)C(=O)NC2CCCC2)cc1 (stereo unspecified) | i | -3.8% | i | -4.5% | 0.0% | 3.1%
COc1ccc(OC)c(N(CC(=O)N2CCC(C)CC2)S(=O)(=O)c2ccccc2)c1 | 7.31µM* | 4.4% | i | -4.3% | 11.5% | 11.2%
N#Cc1c(-c2cccnc2)c2c([nH]c1=O)-c1ccccc1OC2 | i | 14.6µM* | i | 2.59µM* | 15.8% | 10.4%
Cc1ccccc1OCC(=O)O/N=C(\N)Cc1cccs1 | i | -11.1% | i | -6.5% | 0.0% | 8.3%
Cc1cc(C)cc(NC(=O)Cc2c(C(=O)O)c(C)cn2C)c1 | i | . | i | . | . | .
Cc1ccc(-c2nc(N3CCOCC3)sc2C(=O)N2CCCCC2)cc1 | 18.4µM* | -1.3% | i | ? | -0.5% | 16.8%
CCn1c(NC(=S)Nc2ccccc2)nc2ccccc21 | i | -183.2%[0.0737 µM] | i | 2.0% | ? | -14.1%
CCC(C)C(=O)Nc1cc(C(=O)OC)cc(C(=O)OC)c1 (stereo unspecified) | i | 1.6% | i | 0.7% | 12.7% | 11.3%
COc1ccc(C(C(=O)Nc2ccc3c(c2)OCCO3)n2c(=O)c(-c3ccco3)nc3ccccc32)cc1 (stereo unspecified) | ? | . | ? | . | ? | 13µM*
CC1(C)Cc2ccccc2-c2n[nH]c(=S)n21 | ? | 2.4% | i | -0.5% | 14.1µM* | 11.2µM*
COc1ccc(Nc2nc(Nc3ccc(OC)cc3)nc(-n3[nH]c(=O)c(C)c3C)n2)cc1 | 1.16µM* | ? | i | 13.4% | ? | ?
CCCc1ncc(CN2CCCC(C(=O)Nc3ccc(-c4cccc(OC)c4)cc3)C2)cn1 (stereo unspecified) | i | 11.4% | i | ? | -34.5% | ?
COc1ccccc1OCC(=O)NC1CCCCCCC1 | 20.6µM* | 27.5% | ? | 2.7% | -0.3% | -4.9%
COc1ccccc1N1CCN(C(=O)c2ccc3[nH]c4c(c3c2)CC(C)CC4)CC1 (stereo unspecified) | 20.6µM* | ? | i | 10.6% | ? | ?
Cc1cccc(C)c1N(CC(=O)Nc1cc(Cl)ccc1Oc1ccccc1)S(C)(=O)=O | i | -2.6% | i | -3.3% | -2.5% | -10.5%
NSc1nc(N)c2nc(-c3ccccc3)c(-c3ccccc3)nc2n1 | i | -36.3% | ? | -39.3% | -6.9% | -5.3%
Cn1c(NCc2ccccc2F)nc2cc(-c3ccccc3)sc2c1=O | ? | . | ? | . | ? | -20.9%
Cc1ccc(C)c(OCC(=O)NCCNC(=O)COc2cc(C)ccc2C)c1 | 18.4µM* | 18.9% | i | -2.7% | 6.8% | -11.7%
N/C(=N\O)c1ccc([N+](=O)[O-])s1 | i | 0.0% | i | -0.8% | ? | 1.4%
CCCCSc1nnc2[nH]c(=O)cc(N)n12 | 8.2µM* | 5.7% | i | -5.6% | 5.8%[9.24 µM] | -5.6%
Cc1ccccc1CNc1ncnc2c1ncn2C1OC(CO)C(O)C1O (stereo unspecified) | . | 12.9% | . | -3.3% | . | .
Cc1sc2nc3c4ccccc4c(NCc4ccco4)nn3c(=O)c2c1C | i | 2.59µM* | i | 4.61µM* | -23.8% | -22.2%
Cc1ccc(S(=O)(=O)NC2=C(N3CCN(c4ccccc4F)CC3)C(=O)c3ccccc3C2=O)cc1 | ? | 13.7% | ? | 0.8% | 13.7% | 16.6%
Cc1c(Cc2ccccc2)sc(/N=C/c2ccc3ccccc3c2)c1C(N)=O | 0.92µM* | 2.91µM* | ? | 1.16µM* | 2.91µM* | 2.91µM*
SMILES | KB-V1 MDR tox | MCF10A rerep | KB-3-1 cytotox | SW480 rereplic | HT1080-NT tox | HT1080 IDH1KD tx
Cc1cc(C)n(-c2nc(-c3ccc(Cl)c(Cl)c3)cs2)n1 | i | 7.08µM* | i | -1.6% | ? | 13.2%
CC(C)CNC(=O)Nc1ccccc1F | i | -0.3% | i | -59.9% | 12.3% | 7.4%
O=C1CN(C(=O)CN2CCN(S(=O)(=O)c3ccccc3F)CC2)c2ccccc2N1 | i | . | i | . | -8.7% | 0.0%
COc1ccc(Br)cc1CNc1ccc(N2CCOCC2)cc1 | i | 7.0% | i | 6.1% | 1.8% | 1.9%
CCC1=Nc2cc(C(=O)NCc3ccccc3Cl)ccc2Sc2ccc(C)cc21 | ? | . | 3.66µM* | . | . | .
CCOC(=O)c1sc2ncnc(NCc3ccco3)c2c1C | ? | -2.7% | i | 1.5% | -3.4% | -3.7%
CCOc1cccc(-c2cc(-c3n[nH]c(=S)n3CC)c3ccccc3n2)c1 | 9.2µM* | 26.3% | i | 15.2% | -6.1% | -2.7%
Cc1cc(C)n2nc(SCc3nnc(SCc4ccccc4)s3)nc2n1 | 13µM* | -0.8% | i | -1.0% | 0.4% | -7.7%
Cc1cc(C)c(S(=O)(=O)N2CCCCC2CCNC(=O)C(=O)NCCN2CCOCC2)c(C)c1 (stereo unspecified) | 3.26µM* | 0.6% | i | -6.1% | 4.4% | 6.4%
COc1ccc2c(=O)c3c(=O)n(Cc4ccco4)c(-c4ccccc4)nc3oc2c1 | 4.61µM* | 21.6% | i | -0.1% | 1.3% | 4.4%
O=C1C(Nc2ccccc2)=C(NS(=O)(=O)c2ccccc2)C(=O)c2ccccc21 | ? | -2.2% | i | -1.2% | -16.9% | -14.1%
N#CC(c1nc2ccccc2nc1N1CCCC1)S(=O)(=O)c1ccccc1 (stereo unspecified) | 20.6µM* | 25.5% | ? | -4.4% | 5.1% | 12.8%
CCN1CCC(N(Cc2ccc3c(c2)OCO3)C(=O)Nc2ccc(Br)c(C)c2)CC1 | i | . | i | . | . | .
CC(=O)Oc1ccc(-c2ccc(C(=O)OCC(=O)N(C)CC(=O)Nc3ccccc3Cl)cc2)cc1 | i | ? | i | -1.7% | 18.4µM* | ?
Cc1cc(C)cc(NC(=O)CCCc2nc(-c3ccco3)no2)c1 | i | . | i | . | . | .
